Measurements as given in the OligoGym collection.

Target: POLH
Experiment: pooled miR-30 sensor sort-seq; sequence = guide strand
Conditions: shRNA

Compared with TTTAGAGGATTCTTCTAGCTTC, TAGAAGCAGACTTTTCTGCTTA is lower in sensor-assay potency score (higher = more potent): 0.456 for the first, 0.259 for the second.

Going from TTGCTTTAGAGGATTCTTCTAG to TACACGAATGCTCACAACCAGC, the sensor-assay potency score (higher = more potent) falls from -0.177 to -1.33.

Compared with TTGTACTGTACAACTGCACAAG, TTACAGTTCTTGATGACAGTAA is higher in sensor-assay potency score (higher = more potent): -0.852 for the first, 0.425 for the second.

TATCAATCTGAAGAGAATCGAG was tested, and the sensor-assay potency score (higher = more potent) was -0.521.

Target: POLN
Experiment: as above
Conditions: shRNA

Going from TTATAAGAAACCGTTCTCCTGC to TAATGGATGAAGGTCTCGCAGA, the sensor-assay potency score (higher = more potent) falls from 0.596 to -0.869.

First: TTGCTCGTTATAAGAAACCGTT
Second: TGACTTGATCTTGTGAACCTGC
The sensor-assay potency score (higher = more potent) of the first is lower: -0.677 for the first, 0.614 for the second.

Going from TTGCCATAAACCATAATCCTTC to TTGATCTTGTGAACCTGCCTGT, the sensor-assay potency score (higher = more potent) rises from -1.02 to 0.754.

First: TTTTTGGTCAGCAGACAGCTGA
Second: TTTACTAACACCACAATTCCTC
The sensor-assay potency score (higher = more potent) of the first is lower: -1.02 for the first, -0.28 for the second.

Going from TTCATTATTTATATTCTCCATT to TTTGTTTACTTGTTTTCTCTGA, the sensor-assay potency score (higher = more potent) rises from -0.758 to -0.00359.

TCTATTTGAATGTAGATGCATG gave a sensor-assay potency score (higher = more potent) of -0.558.

Target: POLR2B
Experiment: as above
Conditions: shRNA

First: TTTTCTCTTTAGTAACACCAGG
Second: TATTATGCAACTGTCTTGGTTT
The sensor-assay potency score (higher = more potent) of the first is lower: -1.3 for the first, -0.109 for the second.

Going from TATATGTGGAACAATAAGCTAC to AAGATTGCAAACATGAACCTGA, the sensor-assay potency score (higher = more potent) rises from -0.462 to 0.822.

Going from TTTTACAAAATTTATATCCTTC to TTCTAAAATATCTCTGTCGGAC, the sensor-assay potency score (higher = more potent) falls from 0.417 to -0.797.

First: TATCAAACCATCATCATCCAGC
Second: TTCTTTTTGTAAAACTTCCTTT
The sensor-assay potency score (higher = more potent) of the first is higher: -0.225 for the first, -0.613 for the second.

Compared with TAGTGCAACATTCTGTTCTTGG, TAGGAACTGATTACAATCCAGC is lower in sensor-assay potency score (higher = more potent): 0.768 for the first, -0.664 for the second.

Compared with TAAAAGATTAGAAATCTTCTGC, TTTCTCTTTAGTAACACCAGGC is lower in sensor-assay potency score (higher = more potent): 0.528 for the first, -0.352 for the second.

Target: POLR3B
Experiment: as above
Conditions: shRNA

Compared with TTTATTAATTGTGTGTTCGTAC, TAAATTTTTTGAACAAGTCTTC is lower in sensor-assay potency score (higher = more potent): 0.467 for the first, -0.054 for the second.

Going from TATCCTTTAGGTCACATCCATC to TTGACAATTATGTAGGGTCTGC, the sensor-assay potency score (higher = more potent) rises from -1.12 to -0.266.

Going from TAACAATGAAGTAGCCACCTGG to TTACATTGAAGCTTTCTTCAAC, the sensor-assay potency score (higher = more potent) rises from -0.287 to 0.0741.

First: TATATGAGTCTGTTGCTCCTTT
Second: TTAAGTACCACATAGGGTCAGC
The sensor-assay potency score (higher = more potent) of the first is higher: 0.252 for the first, -0.683 for the second.

First: TTTCCTTGTAGCAGCATCCAAC
Second: TAGCTCATCACAGCAACTGTTG
The sensor-assay potency score (higher = more potent) of the first is lower: -0.877 for the first, -0.674 for the second.
